Screening results: PubChem BioAssay, National Center for Advancing Translational Sciences (NCATS)
ELG1 DNA repair: qHTS screen for small molecules that inhibit ELG1-dependent DNA repair in human embryonic kidney (HEK293T) cells expressing luciferase-tagged ELG1; HEK293T ELG1-luciferase reporter, luminescence, 16 h; DNA damage induced by 5-fluorouridine; Potency, µM (series often up to 46.1 µM), for the others: top-dose activity change, negative = inhibition, usual class: inhibitors; 330,000 tested, 2.3% active; AID 504467, 2011; also: % is scaled to controls: 0 for no effect and ±100 for the full control effect; nearly all actives have a fitted effect of over 55% in size
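Luminescence from the luciferase reporter, measured 30 min after ONE-Glo reagent at room temperature, was the read-out. Beforehand, 2,000 cells per well were exposed for 16 hr at 37 °C to 5-fluorouridine together with compound or vehicle.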
Rab9 promoter act: qHTS Assay for Rab9 Promoter Activators; 320,000 tested, 2.8% active; Potency, µM (titrated, usually from 9.22 µM), without a hit: at the top dose activation, negative = inhibition, usual class: activators; Huh7 Rab9 promoter-luciferase reporter, luminescence, 24 h; AID 485297, 2010; also: % of control where 0% means no effect; nearly all actives have a fitted effect of over 60% in size
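Luciferase signal after 10 min detection reagent at ambient indicates Rab9 promoter upregulation; stably transfected Huh7 cells were treated 24 h with compound in DMSO at 37 °C, 5% CO2.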
FLuc counter: qHTS profiling assay for firefly luciferase inhibitor/activator using purifed enzyme and Km concentrations of substrates (counterscreen for miR-21 project); purified FLuc, Km substrates, luminescence inhibition; Potency, µM (highest dose often 57.5 µM), for the others: at the top dose activity change, negative = inhibition, most hits filed as inhibitors; 360,000 tested, 6.9% active;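 also: plate controls were vehicle for no effect and reference inhibitor for full effect; nearly all actives have a fitted effect of over 55% in size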
Target sequence (P08659 whole entry, looked up): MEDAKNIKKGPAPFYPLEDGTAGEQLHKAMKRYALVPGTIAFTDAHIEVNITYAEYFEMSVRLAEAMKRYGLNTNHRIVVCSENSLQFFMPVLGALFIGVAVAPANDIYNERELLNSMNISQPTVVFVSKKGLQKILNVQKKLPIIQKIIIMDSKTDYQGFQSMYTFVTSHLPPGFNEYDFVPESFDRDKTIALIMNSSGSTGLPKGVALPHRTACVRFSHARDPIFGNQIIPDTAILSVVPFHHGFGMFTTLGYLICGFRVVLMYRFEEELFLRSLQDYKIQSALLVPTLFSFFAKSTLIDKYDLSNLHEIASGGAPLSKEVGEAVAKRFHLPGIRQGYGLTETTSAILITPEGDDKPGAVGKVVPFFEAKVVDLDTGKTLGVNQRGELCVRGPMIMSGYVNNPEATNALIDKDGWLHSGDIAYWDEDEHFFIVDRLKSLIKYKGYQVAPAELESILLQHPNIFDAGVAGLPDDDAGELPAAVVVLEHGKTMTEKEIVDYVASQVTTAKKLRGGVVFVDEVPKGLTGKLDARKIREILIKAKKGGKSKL
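Biochemical qHTS of compounds, final roughly 60 µM downward over six points, against 10 nM purified firefly luciferase using Km concentrations of substrates (10 uM D-luciferin, 10 uM ATP) in Tris acetate pH 7.5 buffer; luminescence output.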
NPC1 promoter act: qHTS Assay for NPC1 Promoter Activators; Huh7 NPC1 promoter luciferase reporter, 24 h; Potency, µM (doses to about 9.22 µM), inactives show at the top dose activation, actives largely listed as activators; 320,000 tested, 2.4% active; also: % of control where 0% means no effect; nearly all actives have a fitted effect of over 60% in size
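Luminescence from an NPC1 promoter-driven luciferase reporter in stably transfected Huh7 cells was measured after 24 h compound treatment at 37 °C, followed by 10 min ambient incubation with luciferase detection reagent.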
ELG1 genotoxic: qHTS screen for small molecules that induce genotoxicity in human embryonic kidney (HEK293T) cells expressing luciferase-tagged ELG1; HEK293T ELG1-luciferase reporter, luminescence, 16 h; Potency, µM (top dose mostly 46 µM), without a hit: top-dose activity change, positive = activation, most hits filed as activators; 330,000 tested, 1.3% active; AID 504466, 2011; also: % of control where 0% means no effect; nearly all actives have a fitted effect of over 60% in size
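Reporter readout depends on ELG1 protein level, which increases with genetic stress. After 16 hr compound exposure at 37 °C, luciferase activity was quantified using ONE-Glo.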
SMN2 splice enh: qHTS Assay for Enhancers of SMN2 Splice Variant Expression; Potency, µM (series often up to 46.1 µM), for inactives: at the highest dose activity change, positive = activation, most hits filed as activators; HEK293 SMN2-luciferase splicing reporter, luminescence, 30-36 h; 210,000 tested, 2.8% active; also: % of control where 0% means no effect; nearly all actives have a fitted effect of over 55% in size
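HEK293 cells carry an SMN2 minigene-luciferase reporter in which exon 7 inclusion puts luciferase in frame. Cells were seeded at 2000 cells/well, attached for 10-12 hours, then exposed to compounds for 30-36 hours at 37C before ONE-Glo luminescence.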
Starred values were filed as active, the others as inactive; ? = inconclusive; . = no result shown; [ ] = another dose, or the depositor's remark. Only some compounds are listed: those with a hit (about 9.2% of all), similar ones and a draw of the others. Calls follow the shape of the dose curve; as a rule, active = well fitted curve in the direction sought with a large enough effect; inconclusive = small, poorly fitted or top-dose-only effect, or another doubt; inactive = no such curve, though single readings can be large; an effect the other way counts as inactive or inconclusive. Potency is read from the fitted curve at half-maximal effect.

SMILES	ELG1 DNA repair	Rab9 promoter act	FLuc counter	NPC1 promoter act	ELG1 genotoxic	SMN2 splice enh
COC(=O)c1ccc(CN2CCC(Oc3cccc(C(=O)N4CCOCC4)c3)CC2)cc1	-13%	1%	6%	15%	2%	.
CCOC(=O)c1ccc(NC(=O)CCC(=O)N2Cc3ccccc3Oc3ncccc32)cc1	.	.	-13%	.	.	.
Cc1ccc(N(CC(=O)N/N=C/c2cc(C)n(-c3ccccc3C)c2C)S(C)(=O)=O)cc1	17%	3%	17µM*	-5%	-1%	1%
Cc1nn(-c2ccccc2)c(C)c1-c1cc(C(=O)N/N=C/c2ccc(O)cc2)[nH]n1	?	1%	21µM*	-1%	-6%	.
CCn1c(=O)c(C(=O)CN2CCN(S(=O)(=O)c3cc(C)ccc3C)CC2)c(N)n(Cc2ccccc2)c1=O	6.5µM*	-20%	2%	-1%	-6%	-7%
CCN(CC)c1ccc(NC(=S)NC(=O)c2cccs2)cc1	?	0.56µM*	15µM*	?	8%	.
COc1ccc(/C=C/C(=O)Nc2cccc(S(=O)(=O)NC3=NCCCCC3)c2)cc1	?	27%	0.67µM*	?	9%	.
COCCn1c(=O)[nH]c(=O)c2c(C(F)(F)F)cc(-c3cccs3)nc21	?	-5%	5%	-1%	17%	?
C/C(=N\NC(=O)c1cc(-c2ccccc2C)nc2ccccc12)c1cccnc1	4%	3%	8%	1%	1%	.
C=CC[C@@H](CC(=O)N[C@H](CO)Cc1ccccc1)C(=O)N[C@H](COC(=O)[C@@H](CC=C)Cc1ccc(F)cc1)Cc1c[nH]c2ccccc12	21µM*	.	.	.	-7%	.
CCOc1cc(S(=O)(=O)N2CCN(C(=O)c3ccco3)CC2)ccc1F	-11%	3%	0%	-8%	0%	.
Fc1ccc(/C=C\c2nccc3c2[nH]c2ccccc23)cc1	-7%	18%	5.4µM*	20%	9%	16%
Cc1oc2ncn(C)c(=O)c2c1C(=O)Nc1ccccn1	.	.	-2%	.	.	-19%
CS(=O)(=O)NCc1ccc(C(=O)NCCOc2ccccc2)cc1	?	3.5µM*	19µM*	4µM*	?	11µM*
O=C(O)c1cccc(NC(=O)c2cn(-c3ccccc3)nc2-c2ccncc2)c1	11%	-3%	17µM*	-1%	-4%	-3%
Cn1cc(S(=O)(=O)N2CCCCC2)cc1C(=O)N1CCN(c2ccccc2F)CC1	.	.	-4%	.	.	.
CCCc1ccc(-c2cc(N)n[nH]2)cc1	?	?	7.6µM*	?	16µM*	17%
COc1ccc(/C=C2\OC(=O)c3c(OC)cccc32)cc1OC	?	2.8µM*	1.1µM*	2.8µM*	?	?
O=C(NCC1CCCCC1)c1cc(Br)ccc1Cl	-1%	2%	3%	6%	1%	.
Cc1c(C)c2ccc(O[C@@H]3O[C@H](CO)[C@H](O)[C@H](O)[C@H]3O)cc2oc1=O	17%	6%	6%	0%	7%	.
Cc1cc(C(=O)NCc2ccccc2C)c2c(C)nn(-c3cccc(F)c3)c2n1	.	.	4%	.	.	.
CCOc1ccc(-c2nc(CCl)cs2)cc1	?	2.2µM*	3µM*	?	?	?
COc1ccc(C2(c3ccc(O)cc3O)CC(c3ccccc3Cl)NC(=S)N2)cc1 (stereo not drawn)	3%	-4%	-6%	-1%	-1%	9%
CCC(=O)Nc1ccc(CC)cc1-c1nc2ccccc2n(Cc2ccccc2)c1=O	.	.	-6%	.	.	.
